Rows were chosen to be rich in hits. Some 2.6% of all compounds tested hit in one or more screens of this group.
PHOSPHO1 block = PHOSPHO1 (human) inhibition. Q8TCT1. recombinant PHOSPHO1, absorbance phosphatase assay. inhibition, % at 13.3 µM. 290,000 tested, 1.1% active. AID 1565; in the data active = inhibition above about 60%
Target sequence (Q8TCT1 whole entry, looked up): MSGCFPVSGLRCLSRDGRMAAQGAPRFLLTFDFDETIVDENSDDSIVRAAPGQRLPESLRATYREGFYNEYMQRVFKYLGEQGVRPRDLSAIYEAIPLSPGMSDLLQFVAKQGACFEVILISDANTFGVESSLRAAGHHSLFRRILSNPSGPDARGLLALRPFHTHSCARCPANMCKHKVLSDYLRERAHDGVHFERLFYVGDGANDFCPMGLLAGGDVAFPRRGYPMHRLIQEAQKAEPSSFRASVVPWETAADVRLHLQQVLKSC
PABP FP inh = PABP-poly(A) binding inhibition. 290,000 tested, 1% active. inhibition, % at 35 µM. PABP-poly(A) RNA binding, fluorescence polarization;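 note: calls also rest on retests at 20 µM and on dose response follow-up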
CRFBP-R2 block = CRF-BP/CRF-R2 complex antagonism; HEK293 CRF-R2/CRF-BP, CRF-induced calcium fluorescence; 350,000 tested, 0.59% active; inhibition, % at 11.8 µM;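 active = inhibition of the ligand-induced calcium signal above about 50% at the single tested concentration, limit read from the data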
eIF4H FP inh = inhibitors of RNA binding by human eIF4H. Q15056. eIF4H fluorescence polarization binding assay. inhibition, % at 35 µM. 290,000 tested, 0.94% active. AID 2012;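 note: calls also rest on retests at 20 µM and on dose response follow-up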
PABP1 MLLE inh = blocks PAM2 peptide binding to the PABP1 MLLE domain. P11940. GST-MLLE / FITC-PAM2 fluorescence polarization. inhibition, % at 20 µM. 360,000 tested, 0.36% active. AID 588489; in the data active = inhibition above about 35%, passing the limit was not always enough;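 note: plate controls were DMSO wells with GST-MLLE for no effect and wells lacking GST-MLLE protein for full effect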
* marks the source's active call; other numbers are inactive results; ? = inconclusive; . = not tested or not shown; + = active, no number. Unless noted, the rule behind the calls is not given here.

SMILES	PHOSPHO1 block	PABP FP inh	CRFBP-R2 block	eIF4H FP inh	PABP1 MLLE inh
COCCN=c1scc(-c2ccco2)n1/N=C/c1ccc(O)c(O)c1O	-73	4.6*	0	?	19
NC(=O)c1sc2nc(-c3ccccc3)ccc2c1N	14	3	1	6	-17
Cc1c(O)c(CN2CCCCC2)cc2c3c(c(=O)oc12)CCC3	16	4	-1	-4	-7
CCOc1ccc(/C=c2\sc3nc(-c4ccco4)nn3c2=O)cc1OCC	36	-6	-39	33	43*
O=S(=O)(CC(O)COc1ccccc1Cl)c1ccccc1 (centres undefined)	66*	2	11	1	1
O=C1C2C3CCC(C3)C2C(=O)N1c1ccc(OS(=O)(=O)c2ccccc2)cc1 (centres undefined)	60*	11	7	1	19
Nc1ccn([C@@H]2O[C@H](C(=O)N3CCSC3)[C@@H](O)[C@H]2O)c(=O)n1	.	.	.	.	9
Nc1nc(CN2CCc3ccccc3C2)nc(Nc2ccccc2)n1	24	6	74*	-4	10
COc1ccc(OC)c(C2CC(=O)N3CN(c4ccc(C)c(Cl)c4)CSC3=C2C#N)c1 (centres undefined)	79*	57	-10	9	-1
CC(N)c1csc(Nc2cc(Oc3ccccc3)ncn2)n1 (centres undefined)	.	.	.	.	5
Cc1cccc(NC(=O)COc2cccc3c2CCNC3=O)c1	.	.	0	.	3
O=C(NCc1cccnc1)c1cc(C2CCCCN2S(=O)(=O)Cc2ccccc2)on1 (centres undefined)	.	.	.	.	2
CC1=C(C(=O)Nc2cc(-c3cccc(F)c3)[nH]n2)C2(CCCCC2)OC1=O	-2	+	-5	55*	6
CN(C)c1ccc(-c2csc(C(C)(O)c3cccc(F)c3)n2)cc1 (centres undefined)	.	.	.	.	-1
Cc1cc(C(O)c2ncc(-c3ccccc3F)[nH]2)ccc1F (centres undefined)	.	.	.	.	-8
N#C/C(=C/c1ccccc1[N+](=O)[O-])C(=O)NCc1ccco1	2	9.5*	-1	63*	20
COc1ccc(/C=N/NC(=O)c2nn(-c3ccc(C)c(C)c3)c(=O)c3ccccc23)cc1	-6	-9	-1	-5	5
CC(Oc1ccccc1)C(=O)Nc1cc(Cl)ccc1-n1cncn1 (centres undefined)	.	.	1	.	-19
COc1ccc(Cn2c3ccc(OC)cc3c3nc4ccccc4nc32)cc1	4	-6	-1	?	137
Cc1ccc(OCC(=O)Nc2ccc(S(=O)(=O)N(C)C3CCN(C)CC3)cc2)c(C)c1	-2	72*	-1	-2	-107
N/C(Cn1cncn1)=N\NC(=O)C(=O)Nc1cccc(C(F)(F)F)c1	60*	5	1	-8	-9
N#CC1=C(N)Oc2c(ccc3ccccc23)C1c1cccs1 (centres undefined)	93*	17	-19	22	.
COc1ccc([N+](=O)[O-])cc1NC(=O)c1ccccc1SC	-12	10	100*	0	2
CN(C)c1ncc(S(=O)(=O)c2ccccc2)c(-c2ccc(Cl)cc2Cl)n1	-1	-8	31	-6	-3
O=C(COc1ccc(S(=O)(=O)NC2CCCCC2)cc1Cl)NCc1cccnc1	22	-6	80*	-4	10
SMILES	PHOSPHO1 block	PABP FP inh	CRFBP-R2 block	eIF4H FP inh	PABP1 MLLE inh
CC(C)(C)OC(=O)NNC(=O)c1ccc(Cl)cc1	19	-1	6	0	14
Cc1ccc(S(=O)(=O)N2[C@@H](c3ccc(Cl)cc3)C(C(=O)O)=C[C@H]2C(C)(C)C)cc1	.	.	5	.	1
Oc1sc(C=Nc2ccc(F)cc2)c2ccccc12	65*	4	-88	89	-31
CCOC(=O)N1CCN(c2ccc(Cl)cc2)CC1	-10	3	-12	4	-11
Cn1ccnc1SCC(=O)c1ccc([N+](=O)[O-])cc1	-99	-8	10	-8	-20
CC12CCC(=O)C=C1C(F)CC1C2C(O)CC2(C)C1CCC2(O)C(=O)CO (centres undefined)	.	.	5	.	-8
CC(Nc1c([N+](=O)[O-])c(=O)oc2ccccc12)c1ccccc1 (centres undefined)	61*	2	19	8	-6
CCC(c1nnnn1Cc1ccco1)N(Cc1cc2cc(C)cc(C)c2[nH]c1=O)CC1CCCO1 (centres undefined)	6	56	-31	20*	1
CCOc1ccc2nc(SCC(=O)c3ccc(Cl)s3)sc2c1	62*	50*	15	55*	-69
CCOC1=C2[C@H](c3ccccc3)N(S(=O)(=O)c3ccc(C)cc3)C(C(C)(C)C)[C@H]2C(C#N)(C#N)C(C#N)(C#N)C1 (some centres undefined)	.	.	.	.	13
CCC1c2ccc(C)n2CCN1C(=O)Nc1ccccc1C(=O)OC (centres undefined)	3	125*	-2	132	24
OC(c1ccc(-c2ccccc2)cc1)c1ncc(-c2ccccc2F)[nH]1 (centres undefined)	.	.	.	.	-6
COc1ccc(C=C2c3ccccc3C(=O)c3ccccc32)c(OC)c1	24	-8	.	-6	-13
COC(=O)/C(=C/c1ccco1)NC(=O)c1ccccc1	-10	-7	-12	17	4
COc1ccc2[nH]cc(C(=O)CNc3nc(C)cs3)c2c1	89*	4	23	-8	-99
CCC(C)C(=O)Nc1nc(C)c(-c2csc(Nc3ccccc3OC)n2)s1 (centres undefined)	74*	-11	4	-4	15
O=C(CC(c1ccccc1)c1ccco1)N1CCCCC1 (centres undefined)	60*	7	.	-6	-4
O=C(Nc1ccc(S(=O)(=O)Nc2nccs2)cc1)c1ccc(F)c(S(=O)(=O)N2CCOCC2)c1	43	-3	16	52*	-54
COc1cccc(C(C)(O)c2nc(-c3cccc(C#N)c3)cs2)c1 (centres undefined)	.	.	.	.	-8
CCC/C=C/c1ccc(CN2C(C)C(=O)N(Cc3cn(CCC4OCCO4)nn3)CCS2(=O)=O)cc1 (centres undefined)	.	.	-4	.	-4
COc1ccccc1CN(C)C(=O)C(c1ccccc1)c1ccccc1	28	8	57*	2	-14
CN1C(=S)SC(N(O)C(=O)Nc2ccccc2)C1(C)C (centres undefined)	14	-6	16	2	16
Cc1ccc(NC(=S)C2=C(O)c3sccc3N(C)S2(=O)=O)cc1	76*	7	18	-4	41*
N#CNC(=Nc1cccc(F)c1)SCc1ccccc1F	-9	-2	85*	-8	-5
CC(NS(=O)(=O)c1ccc2c(c1)oc(=O)n2C)c1ccccc1 (centres undefined)	25	65*	-9	91	6
SMILES	PHOSPHO1 block	PABP FP inh	CRFBP-R2 block	eIF4H FP inh	PABP1 MLLE inh
CCn1c(CSc2nnc(-c3cccnc3)n2-c2ccccc2C)nc2cc(C(=O)O)ccc21	7	48	.	50	.
O=C1/C(=C\c2ccc(O)cc2)SC(=S)N1c1cccnc1	-3	-13	-20	-20	-32
COc1ccc(C(CC(=O)NCc2ccccc2)Sc2n[nH]c(-c3ccc(Cl)cc3)n2)cc1 (centres undefined)	2	1	10	4	-40
CC1=NC(=O)C(N=Nc2cccc(C(=O)O)c2)N1c1ccccc1 (centres undefined)	12	65*	7	13*	-111
COc1ccc(NC(=O)C2(C)Cc3c(-c4ccc(NC(C)=O)cc4)ccnc3O2)cc1OC (centres undefined)	.	.	.	.	-8
CCC(=O)N(C)C[C@H]1Oc2ncc(C#Cc3cccnc3)cc2C(=O)N([C@@H](C)CO)C[C@@H]1C	.	.	2	.	-28
CN(C)Cc1csc(NC(=O)Nc2ccccc2Cc2ccccc2)n1	.	.	.	.	7

From PubChem BioAssay
